Results taken from PubChem BioAssay AID588382 (National Center for Advancing Translational Sciences (NCATS), 2011).
The whole screen tested about 1,300 compounds, of which about 150 (12%) were called active. Entries that show only a call come without a potency. Not shown: some 30% with an inconclusive outcome. The call rests on the fitted dose curve; in most records, active means well fitted cell-killing curve with a large enough effect; inconclusive means small, poorly fitted or top-dose-only effect, or effect the other way; inactive means flat fitted curve, though single readings scatter. Many of the other results were omitted from the sample, so actives are more common in it than they were.

assay: qHTS of small molecules that selectively kill Giardia lamblia: Hit Validation in HepG2 cytotox; conditions: cell viability; Potency: HepG2 cytotoxicity; series mostly up to 38.3 µM;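 further: compound exposure lasted overnight at 37 deg C; nearly all actives have a fitted effect of over 55% in size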
In short: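 HepG2 cells seeded and incubated overnight at 37 deg C, then 23 nL compound added by pintool and incubated overnight at 37 deg C. Viability read as ATP luminescence with ATPLite after 15 min at room temperature.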
Potency means the concentration at half of the fitted maximal effect.

Compound | Potency
OCCSc1nc(-c2ccccc2)nc2ccc(F)cc12 | inactive
CC(=O)Nc1nc(-c2cc([N+](=O)[O-])cs2)cs1 | inactive
CCOC(=O)CN1C(=O)S/C(=C/c2cccc([N+](=O)[O-])c2O)C1=O | inactive
O=C(CSc1ccsc1[N+](=O)[O-])NCc1ccccc1 | inactive
O=C(c1ccco1)N1CCN(c2c([N+](=O)[O-])nn(-c3ccc(Cl)cc3)[n+]2[O-])CC1 | inactive
COc1ccc2oc(=Nc3ccccc3)c(-c3nc4ccccc4[nH]3)cc2c1 | 7.36 µM (active)
Cc1cccc(N2CCN(C(=S)Nc3ccc4nc(N5CCN(C)CC5)cc(C)c4c3)CC2)c1C | 4.65 µM (active)
COC1C(OC(=O)/C=C/C=C/C=C/C=C/C(=O)O)CCC2(CO2)C1C1(C)OC1CC=C(C)C (centres undefined) (tested in a mixture with another compound) | inactive
Nc1ccc[n+](CC(=O)c2ccc(F)cc2)c1 | 1.65 µM (active)
O=[N+]([O-])c1c(C(Cl)Cl)nn(-c2ccccc2)c1N1CCOCC1 | inactive
CC(C)CNC(=S)NC(=O)c1csc([N+](=O)[O-])c1 | inactive
CN1C(=O)/C(=C/c2ccc(O)c([N+](=O)[O-])c2)NC1=S | inactive
O=C(c1ccco1)N1CCN(Cc2cc(=O)c(OCc3ccc([N+](=O)[O-])cc3)co2)CC1 | inactive
O=[N+]([O-])c1ccc(/C=[N+](\[O-])CCO)o1 | inactive
O=C(NC(=S)Nc1ccc(CN2CCOCC2)cc1)c1ccc([N+](=O)[O-])cc1Cl | inactive
Cc1ccc(S(=O)(=O)N2[C@@H](c3ccc(Cl)cc3)C(C(=O)O)=CC[C@H]2c2ccc(Cl)c(Cl)c2)cc1 | inactive
O=C(CCN1C(=O)c2ccccc2C1=O)Nc1ccccc1C(F)(F)F | inactive
O=C(N/N=C\c1ccc([N+](=O)[O-])o1)C1COc2ccccc2O1 (centres undefined) | inactive
O=C(CCN1C(=O)c2ccccc2C1=O)NCc1ccc(F)cc1 | inactive
CCN(CC)CCCC(C)Nc1c2ccc(Cl)cc2nc2ccc(OC)cc12 (centres undefined) | 4.65 µM (active)
O=[N+]([O-])c1ccc2nc(-c3ccc(OC(F)F)cc3)cn2c1 | inactive
Cc1cccc(N2CCN(Cc3ccc([N+](=O)[O-])o3)CC2)c1C | inactive
Cc1nc2c(ccc3nc(NC(=O)c4ccc5c(c4)OCCO5)sc32)s1 | 1.85 µM (active)
Cc1cccc(NC(=O)c2ccc([N+](=O)[O-])s2)c1C | inactive
Cc1ccccc1-c1nc2c(=O)n(C)c(=O)nc-2n(C)n1 | 3.29 µM (active)

Compound | Potency
Cc1cc(C)cc(Oc2ccc(NC(=O)C3CC=CCC3C(=O)O)cc2)c1 (centres undefined) | inactive
O=[N+]([O-])C(/C=C(\Cl)[N+](=O)[O-])=C(N1CCCCC1)N1CCCCC1 | inactive
O=[N+]([O-])c1ccc(-c2ccn[nH]2)o1 | inactive
CCOC(=O)C1=C(C)NC2=C(C(=O)c3ccccc32)C1c1ccc([N+](=O)[O-])o1 (centres undefined) | inactive
O=c1c2ccccc2nc(/C=C/c2ccc([N+](=O)[O-])o2)n1CCCO | 3.69 µM (active)
Cc1ccc(C(=O)Nc2ccc3c(c2)OCCO3)o1 | inactive
O=[n+]1c2c(n([O-])c3cc(Br)ccc31)CCCC2 | inactive
O=C(c1ccc([N+](=O)[O-])o1)N1CCOCC1 | inactive
CC(=O)NC(Cc1ccc(F)cc1)C(=O)NC1CCN(c2ncccc2[N+](=O)[O-])CC1 (centres undefined) | inactive
COc1ccccc1Nc1cc(C)nc2c(C)ccc([N+](=O)[O-])c12 | inactive
Cc1cnc([N+](=O)[O-])n1CCOC(=O)NC(=O)c1ccc(F)cc1 | inactive
COc1ccc(C(=O)C(C)OC(=O)CNC(=O)C2CCCCC2)cc1 (centres undefined) | inactive
Cc1ccc(OCc2ccc([N+](=O)[O-])cc2)c([N+](=O)[O-])n1 | inactive
CCN(CC)C(=O)Cn1cc([N+](=O)[O-])cc1[N+](=O)[O-] | inactive
Clc1ccc(CSc2nc3ccncc3[nH]2)cc1 | 1.17 µM (active)
O=C(Nc1cccc(S(=O)(=O)N2CCCCC2)c1)c1ccc([N+](=O)[O-])o1 | 11.7 µM (active)
O=C(Nc1nnc(C2=COCCO2)o1)c1cccc(F)c1 | inactive
CC(=O)N1CCN(c2ccc(NC(=O)c3ccc([N+](=O)[O-])o3)cc2Cl)CC1 | 9.27 µM (active)
COc1cc(/C=C/c2ccc3cccc(OC)c3n2)c(OC(C)=O)c([N+](=O)[O-])c1 | inactive
Cc1ccc(S(=O)(=O)N2[C@@H](c3cccc(Cl)c3)C(C(=O)O)=CC[C@H]2c2cccc(Cl)c2)cc1 | inactive
O=c1c2c(-c3ccccc3)csc2ncn1/N=C/c1ccc(O)c([N+](=O)[O-])c1 | inactive
O=C(Nc1ccc2oc(-c3ccncc3)nc2c1)c1ccc([N+](=O)[O-])o1 | 16.5 µM (active)
COc1ccc(S(=O)(=O)N2CCOCC2)cc1NC(=O)COc1cccnc1[N+](=O)[O-] | inactive
O=c1c([N+](=O)[O-])cccn1Cc1ccc(F)cc1Cl | inactive
O=C(Cc1ccc(Cl)cc1)Nc1ncc([N+](=O)[O-])s1 | inactive

Compound | Potency
CC(=O)c1c(COC(=O)c2ccccc2Cl)nc2ccccc2[n+]1[O-] | inactive
CCN(CCCNC(=O)c1nn(C)c2c1CS(=O)(=O)c1ccccc1-2)Cc1ccccc1 | inactive
Cc1[nH]n(S(=O)(=O)Cc2ccccc2)c(=O)c1N=Nc1ccccc1Cl | inactive
O=[N+]([O-])c1ccc(CSc2nnc(-c3cccnc3)o2)cc1 | inactive
Cc1nn(-c2nc3ccccc3[nH]2)c(=O)c2ccccc12 | 2.07 µM (active)
CC(C)(C)n1nc(-c2ccc(Cl)cc2)c2c(N)ncnc21 | inactive
C[C@@H]1CN([C@H](C)CO)C(=O)c2cc(NC(=O)Nc3ccc4c(c3)OCO4)ccc2O[C@H]1CN(C)Cc1ccncc1 | inactive
CC(=O)O[C@@H]1[C@@H](OC(C)=O)[C@H](n2ccc3cc([N+](=O)[O-])ccc32)OC[C@@H]1OC(C)=O | inactive
CC(=O)NC(Cc1cccc(F)c1)C(=O)NC1CCN(c2ncccc2[N+](=O)[O-])CC1 (centres undefined) | inactive
COc1cc2c(cc1OC)-c1c(OC)c(OC)cc3ccnc(c13)C2=O | inactive
CCn1cnc2c([N+](=O)[O-])c(NS(=O)(=O)c3ccc(C)cc3)ccc21 | inactive
O=C(CN(C1CCCCC1)S(=O)(=O)c1ccc(F)cc1)NCC1CCCO1 (centres undefined) | 4.65 µM (active)
Cc1ccc(C2=NCCn3c2c2ccccc2[n+]3[O-])cc1 | inactive
COC(=O)c1sc(NC(=O)COc2cccnc2[N+](=O)[O-])c(C(=O)OC)c1C | inactive
COCCCn1[nH]c2c3c(ccc2c1=O)C(=O)c1ccccc1C3=O | inactive
O=C(COc1cccnc1[N+](=O)[O-])Nc1ccc2c(c1)OCO2 | inactive
O=[N+]([O-])c1nn(-c2ccc3c(c2)OCCO3)n(O)c1=NCCC1=CCCCC1 | inactive
COc1ccc2c(c1)C1OCCC1C(c1ccco1)N2 (centres undefined) | 10.4 µM (active)
COc1ccc(C(=O)c2c(C)oc3cc([N+](=O)[O-])c(O)c([N+](=O)[O-])c23)cc1 | inactive
CN(C)c1ccc2nsnc2c1[N+](=O)[O-] | inactive
O=C(Nc1ccc(Cl)cn1)c1ccccc1[N+](=O)[O-] | inactive
O=[N+]([O-])c1ncc(Br)cc1Nc1ccccc1 | inactive
Cc1ncc([N+](=O)[O-])n1CCOC(=O)Nc1ccc([N+](=O)[O-])cc1 | inactive
O=C(CCCn1cnc([N+](=O)[O-])n1)Nc1cccc(Cl)c1Cl | inactive
[O-][n+]1c2cc(C(F)(F)F)ccc2c2n1CCN=C2c1ccc(Cl)cc1 | inactive

Compound | Potency
O=[N+]([O-])c1ccc(/C=N/Nc2ncccc2[N+](=O)[O-])s1 | inactive
O=C(Cc1ccccc1)Nc1nnc(-c2cccs2)s1 | inactive
Cc1onc(-c2ccccc2)c1C(=O)N/N=C/c1ccc([N+](=O)[O-])c(O)c1 | inactive
CN(C)C(=O)COC(=O)c1cccc(S(=O)(=O)N2CC3(C)CC2CC(C)(C)C3)c1 (centres undefined) | inactive
O=C1c2ccc3c4c(ccc(c24)C(=O)N1CCCCO)C(=O)N(CCCCO)C3=O | 4.14 µM (active)
Cc1ccc(CN=c2c([N+](=O)[O-])nn(-c3ccc(Cl)cc3)n2O)cc1 | inactive
CC(C)CC(=O)Nc1ncc([N+](=O)[O-])s1 | inactive
O=C(O)C1CCN(c2ccccc2[N+](=O)[O-])CC1 | inactive
O=[N+]([O-])c1ccc(/C=N/n2c(CO)nc3ccccc32)s1 | inactive
Cc1ccccc1C(=O)N/N=C/c1ccc([N+](=O)[O-])s1 | 18.5 µM (active)
Cc1oc2c(c1C(=O)N1CCOCC1)C(=O)c1ccccc1C2=O | 4.65 µM (active)
c1csc(-c2ccc(N3CCOCC3)nn2)c1 | 6.56 µM (active)
COc1cc(C2CC(=O)Oc3cc(C)c(Cl)c(C)c32)cc(OC)c1OC (centres undefined) | inactive
O=C(Nc1nccs1)c1cc([N+](=O)[O-])ccc1Cl | inactive
Cc1cc(C)c2sc(NC(=O)c3ccc([N+](=O)[O-])o3)nc2c1 | inactive
COc1ccc(C(=O)c2c3ccccc3[n+]([O-])n2CCCN)cc1 | inactive
O=[N+]([O-])c1nn(-c2ccccc2)[n+]([O-])c1N1CCN(c2ccccc2)CC1 | inactive
Cc1cc(=O)oc2cc(O)c(N=Nc3ccccc3)cc12 | inactive
O=[N+]([O-])c1ccc(Nc2ccccc2)c2nonc12 | inactive
Nc1c(Cl)cc(C2=NCCn3c2c2ccc(C(F)(F)F)cc2[n+]3[O-])cc1Cl | inactive
COc1ccc(-c2nc(NCCCN(C)C)c3ccccc3n2)cc1 | inactive
Cc1cc(C2=NNC(=NC3CC3)SC2)c(C)n1-c1ccccc1F | 0.927 µM (active)
CN1C(=O)/C(=C/c2cccc(Cl)c2)Sc2ccc(C(=O)N3CCCC3)cc21 | inactive
CCC(C(=O)OC)n1c(-c2ccccc2)nc2ccccc2c1=O (centres undefined) | inactive
